Assay results published in paper PMC5540273 (PLoS ONE, 2017).

Test system: PAK7
Settings: concentration: 1 μM, replicates: in singlicate; n = 1
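Note: KINOMEscan kinase panel screen.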

Question: How did the “%Inh” value turn out when `COc1cc2ncn(-c3cc(OCC4CCCO4)c(C(N)=O)s3)c2cc1OC` (stereo not drawn) [GSK204607] was run?
Answer: 12%

Question: For `COc1ccccc1-c1ccc2c(NC(=O)C3CC3)n[nH]c2n1` [SB-711239], which “%Inh” value is on record?
Answer: 4%

Question: How did the “%Inh” value turn out when `Cc1cccc(-c2cc(Nc3ccncc3)c3ccccc3n2)n1` [GSK223675] was run?
Answer: 0%

Question: How did the “%Inh” value turn out when `COc1ccc(Nc2nccc(-c3cccc(NC(=O)c4cc5cc(F)ccc5[nH]4)c3)n2)cc1` [GSK1229782] was run?
Answer: 51%

Question: For `COc1ccc(Nc2nccc(NCCNC(=O)Nc3ccccc3F)n2)cc1` [GSK1379901], which “%Inh” value is on record?
Answer: 0%

Question: `NC(=O)c1nnc2ccccc2c1N` was tested. Which “%Inh” value did it give?
Answer: 0%

Question: `CC(C)(C)c1ccc(C(=O)Nc2cn3cc(Cl)ccc3n2)cc1` was tested. Which “%Inh” value did it give?
Answer: 27%

Question: How did the “%Inh” value turn out when `COc1cccc(NC(=O)NC2CCN(c3ccnc(Nc4ccc(F)cc4)n3)C2)c1` (stereo not drawn) [GSK1379721] was run?
Answer: 10%

Question: How did the “%Inh” value turn out when `Cc1ccc(-c2cc(-c3c[nH]nc3-c3ccccn3)ccn2)cc1` [GW684088] was run?
Answer: 19%

Question: `Cc1cc(N2Cc3ccccc3C2)nc(Nc2ccc(S(=O)(=O)N3CCOCC3)cc2)n1.Cl` [GSK1669917] was tested. Which “%Inh” value did it give?
Answer: 0%

Question: With `CC(C)(C)c1ccc(C(=O)Nc2cn3cc(-c4cccnc4)ccc3n2)cc1` as the compound, how does the “%Inh” value read?
Answer: 10%

Question: `Cc1ccccc1-n1cnc2c(N)ncnc21` [SKF-97510] was tested. Which “%Inh” value did it give?
Answer: 0%

Question: Which “%Inh” value does the source give for `Fc1cccc(COc2nnc(-c3ccc4c(c3)CCO4)o2)c1` here?
Answer: 17%

Question: `Cc1ccc(C(=O)Nc2ccc(Nc3ccnc4cc(-c5ccccn5)ccc34)cc2O)cc1.Cl` [GW440146] was tested. Which “%Inh” value did it give?
Answer: 0%

Question: Which “%Inh” value does the source give for `CS(=O)(=O)c1ccc(-c2c(-c3ncn[nH]3)sc(N3CCOCC3)c2C#N)cc1` here?
Answer: 0%

Question: With `COc1cc2nccc(Nc3ccc(NC(=O)c4ccc(C)cc4)c(O)c3)c2cc1OC.Cl` [GW440132] as the compound, how does the “%Inh” value read?
Answer: 0%

Question: How did the “%Inh” value turn out when `COC(=O)c1c(-c2ccccc2)c2cc(OC)ccc2c(=O)n1Cc1ccccc1` was run?
Answer: 5%

Question: With `O=C(O)COc1ncnc2cc(-c3ccc4[nH]ncc4c3)sc12` as the compound, how does the “%Inh” value read?
Answer: 7%

Question: `COc1ccc(C2=C(Nc3cccc(C(=O)O)c3)C(=O)NC2=O)cc1` [SB-390765] was tested. Which “%Inh” value did it give?
Answer: 0%

Question: `CCn1c(-c2ccccn2)nc2cnccc21` [SB-736398] was tested. Which “%Inh” value did it give?
Answer: 0%

Question: Which “%Inh” value does the source give for `Cn1ccc2ncnc(Oc3ccc(Nc4nc5ccccc5[nH]4)cc3)c21` here?
Answer: 0%

Question: Which “%Inh” value does the source give for `O=C(Nc1n[nH]c2cc(-c3cccc(F)c3F)ccc12)C1CC1` [SB-733894] here?
Answer: 1%

Question: How did the “%Inh” value turn out when `Clc1cc(Cl)cc(Nc2ccnc(Nc3cc(Cl)cc(Cl)c3)n2)c1` [GSK175726] was run?
Answer: 10%

Question: With `Cc1cccc(-c2nc(Nc3ccncc3)c3ccccc3n2)n1` [GW855857] as the compound, how does the “%Inh” value read?
Answer: 0%

Question: Which “%Inh” value does the source give for `CCCc1ccc(S(=O)(=O)NC2CCN(c3ccnc(Nc4ccc(F)cc4)n3)C2)cc1` (stereo not drawn) [GSK1379715] here?
Answer: 0%

Question: Which “%Inh” value does the source give for `COc1ccc(CNC(=O)NC2CCN(c3ccnc(Nc4cc(OC)c(OC)c(OC)c4)n3)C2)cc1` (stereo not drawn) [GSK1379748] here?
Answer: 2%

Question: How did the “%Inh” value turn out when `Cc1c(O)cccc1Nc1ccnc2ccc(C(F)(F)F)cc12.Cl` [GW466413] was run?
Answer: 0%

Question: How did the “%Inh” value turn out when `Cc1c(Cn2ccn3c(=O)cc(N4CCOCC4)nc23)cccc1C(F)(F)F` [GSK2289044] was run?
Answer: 27%

Question: `COC(=O)c1c(-c2ccccc2)c2cc(C(=O)O)ccc2c(=O)n1Cc1ccccc1` was tested. Which “%Inh” value did it give?
Answer: 0%

Question: How did the “%Inh” value turn out when `Cl.c1ccc(-c2n[nH]cc2-c2ccnc(-c3ccc(CN4CCOCC4)cc3)c2)nc1` [GW776245] was run?
Answer: 0%

Question: Which “%Inh” value does the source give for `Cc1cc(NCC(c2ccccc2)c2ccccc2)nc(NCc2ccc(C(F)(F)F)cc2)n1` [GW497681] here?
Answer: 0%

Question: With `COc1cccc(-c2cc(-c3c[nH]nc3-c3ccccn3)ccn2)c1` [GW680338] as the compound, how does the “%Inh” value read?
Answer: 9%

Question: `O=C(Nc1ccccc1)Nc1cccc(Oc2ccc3nccn3n2)c1` was tested. Which “%Inh” value did it give?
Answer: 29%

Question: With `Nc1ncnc2[nH]c(-c3ccccc3)nc12` [AH5015] as the compound, how does the “%Inh” value read?
Answer: 0%

Test system: T1, PCTK1
T1 construct: gene CDK16
Settings: concentration: 1 μM, replicates: in singlicate; n = 1

Question: With `COc1cc2ncn(-c3cc(OCC4CCCO4)c(C(N)=O)s3)c2cc1OC` (stereo not drawn) [GSK204607] as the compound, how does the “%Inh” value read?
Answer: 0%

Question: With `COc1ccccc1-c1ccc2c(NC(=O)C3CC3)n[nH]c2n1` [SB-711239] as the compound, how does the “%Inh” value read?
Answer: 1%

Question: For `Cc1cccc(-c2cc(Nc3ccncc3)c3ccccc3n2)n1` [GSK223675], which “%Inh” value is on record?
Answer: 13%

Question: `COc1ccc(Nc2nccc(-c3cccc(NC(=O)c4cc5cc(F)ccc5[nH]4)c3)n2)cc1` [GSK1229782] was tested. Which “%Inh” value did it give?
Answer: 1%

Question: Which “%Inh” value does the source give for `COc1ccc(Nc2nccc(NCCNC(=O)Nc3ccccc3F)n2)cc1` [GSK1379901] here?
Answer: 4%

Question: With `CSc1nn2c(=O)cc(N3CCOCC3)nc2n1Cc1cccc(C(F)(F)F)c1C` [GSK2363608] as the compound, how does the “%Inh” value read?
Answer: 2%

Question: How did the “%Inh” value turn out when `NC(=O)c1nnc2ccccc2c1N` was run?
Answer: 6%

Question: Which “%Inh” value does the source give for `CC(C)(C)c1ccc(C(=O)Nc2cn3cc(Cl)ccc3n2)cc1` here?
Answer: 0%

Question: For `COc1cccc(NC(=O)NC2CCN(c3ccnc(Nc4ccc(F)cc4)n3)C2)c1` (stereo not drawn) [GSK1379721], which “%Inh” value is on record?
Answer: 1%

Question: With `Cc1ccc(-c2cc(-c3c[nH]nc3-c3ccccn3)ccn2)cc1` [GW684088] as the compound, how does the “%Inh” value read?
Answer: 0%

Question: How did the “%Inh” value turn out when `Cc1cc(N2Cc3ccccc3C2)nc(Nc2ccc(S(=O)(=O)N3CCOCC3)cc2)n1.Cl` [GSK1669917] was run?
Answer: 0%

Question: For `CC(C)(C)c1ccc(C(=O)Nc2cn3cc(-c4cccnc4)ccc3n2)cc1`, which “%Inh” value is on record?
Answer: 0%

Question: How did the “%Inh” value turn out when `Cc1ccccc1-n1cnc2c(N)ncnc21` [SKF-97510] was run?
Answer: 0%

Question: For `Fc1cccc(COc2nnc(-c3ccc4c(c3)CCO4)o2)c1`, which “%Inh” value is on record?
Answer: 8%

Question: Which “%Inh” value does the source give for `Cc1ccc(C(=O)Nc2ccc(Nc3ccnc4cc(-c5ccccn5)ccc34)cc2O)cc1.Cl` [GW440146] here?
Answer: 0%

Question: Which “%Inh” value does the source give for `CS(=O)(=O)c1ccc(-c2c(-c3ncn[nH]3)sc(N3CCOCC3)c2C#N)cc1` here?
Answer: 0%

Question: How did the “%Inh” value turn out when `COc1cc2nccc(Nc3ccc(NC(=O)c4ccc(C)cc4)c(O)c3)c2cc1OC.Cl` [GW440132] was run?
Answer: 4%

Question: How did the “%Inh” value turn out when `COC(=O)c1c(-c2ccccc2)c2cc(OC)ccc2c(=O)n1Cc1ccccc1` was run?
Answer: 0%

Question: With `O=C(O)COc1ncnc2cc(-c3ccc4[nH]ncc4c3)sc12` as the compound, how does the “%Inh” value read?
Answer: 17%

Question: For `COc1ccc(C2=C(Nc3cccc(C(=O)O)c3)C(=O)NC2=O)cc1` [SB-390765], which “%Inh” value is on record?
Answer: 1%

Question: With `CCn1c(-c2ccccn2)nc2cnccc21` [SB-736398] as the compound, how does the “%Inh” value read?
Answer: 3%

Question: How did the “%Inh” value turn out when `Cn1ccc2ncnc(Oc3ccc(Nc4nc5ccccc5[nH]4)cc3)c21` was run?
Answer: 0%

Question: With `O=C(Nc1n[nH]c2cc(-c3cccc(F)c3F)ccc12)C1CC1` [SB-733894] as the compound, how does the “%Inh” value read?
Answer: 0%

Question: `Clc1cc(Cl)cc(Nc2ccnc(Nc3cc(Cl)cc(Cl)c3)n2)c1` [GSK175726] was tested. Which “%Inh” value did it give?
Answer: 0%

Question: For `Cc1cccc(-c2nc(Nc3ccncc3)c3ccccc3n2)n1` [GW855857], which “%Inh” value is on record?
Answer: 0%

Question: With `CCCc1ccc(S(=O)(=O)NC2CCN(c3ccnc(Nc4ccc(F)cc4)n3)C2)cc1` (stereo not drawn) [GSK1379715] as the compound, how does the “%Inh” value read?
Answer: 0%

Question: How did the “%Inh” value turn out when `COc1ccc(CNC(=O)NC2CCN(c3ccnc(Nc4cc(OC)c(OC)c(OC)c4)n3)C2)cc1` (stereo not drawn) [GSK1379748] was run?
Answer: 7%

Question: How did the “%Inh” value turn out when `Cc1c(O)cccc1Nc1ccnc2ccc(C(F)(F)F)cc12.Cl` [GW466413] was run?
Answer: 0%

Question: Which “%Inh” value does the source give for `Cc1c(Cn2ccn3c(=O)cc(N4CCOCC4)nc23)cccc1C(F)(F)F` [GSK2289044] here?
Answer: 2%

Question: How did the “%Inh” value turn out when `COC(=O)c1c(-c2ccccc2)c2cc(C(=O)O)ccc2c(=O)n1Cc1ccccc1` was run?
Answer: 8%

Question: How did the “%Inh” value turn out when `Cl.c1ccc(-c2n[nH]cc2-c2ccnc(-c3ccc(CN4CCOCC4)cc3)c2)nc1` [GW776245] was run?
Answer: 0%

Question: With `Cc1cc(NCC(c2ccccc2)c2ccccc2)nc(NCc2ccc(C(F)(F)F)cc2)n1` [GW497681] as the compound, how does the “%Inh” value read?
Answer: 0%

Question: `COc1cccc(-c2cc(-c3c[nH]nc3-c3ccccn3)ccn2)c1` [GW680338] was tested. Which “%Inh” value did it give?
Answer: 0%

Question: Which “%Inh” value does the source give for `O=C(Nc1ccccc1)Nc1cccc(Oc2ccc3nccn3n2)c1` here?
Answer: 0%

Question: With `Nc1ncnc2[nH]c(-c3ccccc3)nc12` [AH5015] as the compound, how does the “%Inh” value read?
Answer: 3%
